From PubChem BioAssay (NCI)
The panel holds about 79,000 compounds, 15% with a hit somewhere; the sample as a whole holds those more often. Activity calls are given as the source filed them. No stated cut-off is given here; in the data, active means growth inhibition above about 70%; inactive means the rest.

Columns and labels:
[1] = NCI Yeast Anticancer Drug Screen. Data for the wt2 strain (AID 169);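 further: 0% = growth of vehicle-treated yeast cultures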; conditions: S. cerevisiae wt2 strain growth inhibition, hits give high values
How it was run: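 Inhibition of yeast growth was determined after compound treatment, normalised to controls receiving only vehicle.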

[2] = NCI Yeast Anticancer Drug Screen. Data for the mlh1 strain (AID 171);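 further: 0% = growth of vehicle-treated control cultures of the same strain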; conditions: S. cerevisiae mlh1 strain growth inhibition, hits give high values
How it was run: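 Vehicle-normalised growth inhibition of a repair- or checkpoint-altered yeast strain following compound treatment.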

[3] = NCI Yeast Anticancer Drug Screen. Data for the sgs1 strain (AID 173);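 further: 0% = growth of vehicle-only control cultures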; conditions: S. cerevisiae sgs1 mutant, hits give high values
How it was run: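 Screen format: yeast with repair or checkpoint alterations, compound exposure, growth read relative to vehicle.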

[4] = NCI Yeast Anticancer Drug Screen. Data for the rad18 strain (AID 177); conditions: S. cerevisiae rad18 mutant growth inhibition, hits give high values
How it was run: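 Test articles were incubated with altered yeast defective in DNA damage repair. Results are given as inhibition of growth versus vehicle.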

[5] = NCI Yeast Anticancer Drug Screen. Data for the rad52 strain (AID 147);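 further: 0% = growth of vehicle-treated control cultures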; conditions: S. cerevisiae rad52 mutant growth inhibition, hits give high values
How it was run: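 Vehicle-treated cultures served as the reference for growth inhibition of compound-exposed yeast bearing a DNA repair mutation.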

[6] = NCI Yeast Anticancer Drug Screen. Data for the wt1 strain (AID 149);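 further: 0% = growth of vehicle-treated wt1 cultures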; conditions: S. cerevisiae wt1 strain (SPY 50644) growth inhibition, hits give high values
How it was run: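 Measured: growth of wt1 yeast under compound versus vehicle treatment, reported as inhibition.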

[7] = NCI Yeast Anticancer Drug Screen. Data for the rad50EPP+ strain (AID 151);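 further: 0% = growth of vehicle-treated control cultures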; conditions: S. cerevisiae rad50 mutant strain, hits give high values
How it was run: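 In this screen, rad50EPP+ yeast were exposed to compounds. Growth inhibition was scored against vehicle-treated controls.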

[8] = NCI Yeast Anticancer Drug Screen. Data for the mgt1 strain (AID 153); conditions: S. cerevisiae mgt1 mutant growth inhibition, hits give high values
How it was run: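 mgt1 strain exposed; growth vs vehicle control recorded as inhibition.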

[9] = NCI Yeast Anticancer Drug Screen. Data for the rad50 strain (AID 155);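 further: 0% = growth of vehicle-only cultures of the same strain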; conditions: S. cerevisiae rad50 strain growth inhibition, hits give high values
How it was run: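 Growth of the mutant yeast was measured after compound exposure and referenced to vehicle-treated cultures.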

[10] = NCI Yeast Anticancer Drug Screen. Data for the mec2-1 strain (AID 157); conditions: S. cerevisiae mec2-1 strain, hits give high values
How it was run: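 Vehicle-treated cultures served as reference for growth inhibition of compound-exposed mec2-1 yeast.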

[11] = NCI Yeast Anticancer Drug Screen. Data for the rad14 strain (AID 159);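 further: 0% = growth of vehicle-treated control cultures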; conditions: S. cerevisiae rad14 strain growth inhibition, hits give high values
How it was run: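 Here, inhibition of yeast growth was measured after compound exposure, using a strain with a genetic defect in DNA damage repair and vehicle-treated cultures as the reference.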

[12] = NCI Yeast Anticancer Drug Screen. Data for the sgs1 mgt1 strain (AID 161);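 further: 0% = growth of cultures given vehicle only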; conditions: S. cerevisiae sgs1 mgt1 strain, hits give high values
How it was run: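 Test agents were incubated with a DNA-repair-mutant yeast strain. Growth was then read and compared against vehicle-treated controls.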

[13] = NCI Yeast Anticancer Drug Screen. Data for the CLN2oe strain (AID 163);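 further: 0% = growth of vehicle-only control cultures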; conditions: S. cerevisiae CLN2oe strain, hits give high values
How it was run: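 Inhibition relative to vehicle-treated yeast is reported. Cells: strain with genetic alteration in cell-cycle control, grown with compound.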

[14] = NCI Yeast Anticancer Drug Screen. Data for the cln2 rad14 strain (AID 165);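 further: 0% = growth equal to vehicle treated cultures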; conditions: S. cerevisiae cln2 rad14 strain, hits give high values
How it was run: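 Each compound was tested on cln2 rad14 yeast. Inhibition of growth was calculated against vehicle-exposed controls.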

[15] = NCI Yeast Anticancer Drug Screen. Data for the bub3 strain (AID 167); conditions: S. cerevisiae bub3 mutant strain, hits give high values
How it was run: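 Whole-cell yeast assay. The mutant strain was incubated with compounds, and growth inhibition was determined by comparison with vehicle-treated cells.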

[16] = NCI Yeast Anticancer Drug Screen. Data for the mlh1 rad18 strain (AID 175); conditions: S. cerevisiae mlh1 rad18 strain growth inhibition, hits give high values
How it was run: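 Vehicle-treated cultures served as the reference for growth inhibition in a yeast strain carrying DNA damage repair alterations exposed to each compound.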

[17] = at 5.0 µM (retest, dose inferred, filed as 0.5)
[18] = at 50.0 µM (retest, dose inferred, filed as 5.0)

Measured: growth inhibition

CC(/C=C/c1ccc2c(c1)OCO2)[N+](=O)[O-] (stereo not drawn)
inactive: [1]; at 1.2 µM 10% | [2]; at 1.2 µM -2% | [2]; at 3.7 µM 64% | [3]; at 1.2 µM 30% | [4]; at 1.2 µM 10% | [4]; at 3.7 µM 58%
active: [1]; at 3.7 µM 97% | [1]; at 11.0 µM 100% | [1]; at 33.0 µM 100% | [1]; at 100.0 µM 100% | [2]; at 11.0 µM 99% | [2]; at 33.0 µM 99% | [2]; at 100.0 µM 99% | [3]; at 3.7 µM 82% | [3]; at 11.0 µM 99% | [3]; at 33.0 µM 99% | [3]; at 100.0 µM 99% | [4]; at 11.0 µM 99% | [4]; at 33.0 µM 99% | [4]; at 100.0 µM 99%

COc1cc2c(cc1[N+](=O)[O-])C(=O)C(Br)(Br)CCC2
inactive: [5]; at 1.2 µM 39% | [5]; at 3.7 µM 63% | [6]; at 1.2 µM 38% | [6]; at 3.7 µM 50% | [7]; at 1.2 µM 40% | [8]; at 1.2 µM 50% | [9]; at 1.2 µM 42% | [9]; at 3.7 µM 50% | [9]; [17] 8% | [10]; at 1.2 µM 35% | [10]; at 3.7 µM 41% | [10]; [17] 31% | [11]; at 1.2 µM 33% | [11]; at 3.7 µM 44% | [12]; [17] 49% | [13]; at 1.2 µM 21% | [13]; at 3.7 µM 21% | [13]; at 11.0 µM 55% | [14]; [17] 25% | [15]; at 1.2 µM 9% | [15]; at 3.7 µM 36% | [15]; [17] 42% | [1]; at 1.2 µM 6% | [1]; at 3.7 µM 11% | [2]; at 1.2 µM 50% | [3]; at 1.2 µM 38% | [3]; at 3.7 µM 45% | [16]; [17] 18% | [4]; at 1.2 µM 33% | [4]; at 3.7 µM 64%
active: [5]; at 11.0 µM 98% | [5]; at 33.0 µM 99% | [5]; at 100.0 µM 94% | [6]; at 11.0 µM 91% | [6]; at 33.0 µM 99% | [6]; at 100.0 µM 98% | [7]; at 3.7 µM 73% | [7]; at 11.0 µM 99% | [7]; at 33.0 µM 100% | [7]; at 100.0 µM 96% | [8]; at 3.7 µM 73% | [8]; at 11.0 µM 100% | [8]; at 33.0 µM 99% | [8]; at 100.0 µM 97% | [9]; at 11.0 µM 97% | [9]; at 33.0 µM 99% | [9]; [18] 98% | [9]; at 50.0 µM 91.2% | [9]; at 100.0 µM 95% | [10]; at 11.0 µM 99% | [10]; at 33.0 µM 100% | [10]; [18] 100% | [10]; at 50.0 µM 93.5% | [10]; at 100.0 µM 96% | [11]; at 11.0 µM 99% | [11]; at 33.0 µM 100% | [11]; at 100.0 µM 96% | [12]; [18] 100% | [12]; at 50.0 µM 90% | [13]; at 33.0 µM 98% | [13]; at 100.0 µM 93% | [14]; [18] 98% | [14]; at 50.0 µM 90% | [15]; at 11.0 µM 98% | [15]; at 33.0 µM 99% | [15]; [18] 99% | [15]; at 50.0 µM 90% | [15]; at 100.0 µM 92% | [1]; at 11.0 µM 90% | [1]; at 33.0 µM 99% | [1]; at 100.0 µM 95% | [2]; at 3.7 µM 73% | [2]; at 11.0 µM 100% | [2]; at 33.0 µM 99% | [2]; at 100.0 µM 97% | [3]; at 11.0 µM 83% | [3]; at 33.0 µM 99% | [3]; at 100.0 µM 97% | [16]; [18] 99% | [16]; at 50.0 µM 90.8% | [4]; at 11.0 µM 96% | [4]; at 33.0 µM 99% | [4]; at 100.0 µM 95%
